Compound activity deposited in PubChem BioAssay by several laboratories.
Hits are enriched below; roughly 2.8% of the tested compounds scored in any of these assays.
Shn3 3UTR inh – reduces Shn3 3'UTR luciferase signal in osteoblasts | Clone20 osteoblast Shn3 3'UTR firefly luciferase, 24 h | inhibition, % at 12.5 µM | actives 0.52% (n = 360,000);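 active means mean inhibition of at least 75% with every replicate also reaching 75%; inconclusive means mean inhibition at least 75% but some replicate below; inactive means mean inhibition below 75%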;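 further: 0% = median of neutral control wells and 100% = pilot-screen positive control compound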
KKLEB cytotox – counter-screen for CF NF-kB inhibitors: cytotoxicity. KKLEB CF airway cells viability, ATPlite luminescence, overnight; hits give low values; cells stimulated with P. aeruginosa culture filtrate. actives 0.36% (n = 360,000). activity change (cytotoxicity), % at 5 µM;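 active means corrected activity change at or below -50% at 5 µM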
Peg3 promoter – inhibitors of Peg3 promoter | HeLa PEG-Prom luciferase reporter, luminescence, overnight | inhibition, % at 20 µM | actives 1.7% (n = 360,000);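 active means inhibition of at least 50% at 20 µM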
TRPM1 prom inh – MITF TRPM1 promoter inhibition in SK-MEL-5 cells. SK-MEL-5 TRPM1 promoter luciferase, 24 h. inhibition, % at 12.5 µM. actives 0.83% (n = 330,000). AID 488899;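 active means mean inhibition across replicates of 60% or more, whatever share of single replicates reaches that level; inconclusive means some that reach 60%, reason not given; inactive means mean inhibition across replicates below 60%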
CF NFkB inh – inhibitors of cystic fibrosis induced NF-kB. KKLEB NF-kB-GFP reporter, PAF-induced, GFP fluorescence overnight. inhibition, % at 5 µM. actives 0.86% (n = 360,000). AID 588850;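 active means at least 50% inhibition at 5 µM, scaled per plate between neutral and stimulator controls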;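 further: PAF is a Pseudomonas aeruginosa culture filtrate used as stimulus; plate controls were PAF-stimulated DMSO wells for no effect and unstimulated DMSO wells for full effect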
HIF-2a block – HIF-2a inhibition; inhibition, % at 18.8 µM; 786-0 RCC cells HIF-2a reporter, luciferase luminescence, overnight; actives 0.72% (n = 360,000);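 active means inhibition of the luminescence signal of 40% or more relative to plate controls, in a single-dose primary screen at 18.75 µM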
* = called active by the depositor; ? = inconclusive; / = no result shown.

SMILES	Shn3 3UTR inh	KKLEB cytotox	Peg3 promoter	TRPM1 prom inh	CF NFkB inh	HIF-2a block
O=C(O)C1C2CCCCC2=C2CCCCC2C1C(=O)Nc1nccs1 (stereo not given)	-8	-6	7	2	-11	22
COc1ccc(C(=O)NCc2nnc(SCC(=O)N3CCc4ccccc43)n2Cc2ccccc2)cc1	14	6	14	3	-15	11
O=C(CNc1cccc2ccccc12)N/N=C/c1ccc[nH]1	0	-4	-6	-11	4	-9
O=C1[C@H](Cc2ccccc2)NCCCC[C@H](c2ccco2)N1Cc1ccccc1	26	-24	30	8	23	-11
Cn1c2ccccc2c(=O)c2ccc(C#CC3(O)CCCCC3)cc21	5	-42	70*	15	48	3
CCc1nnc(SCC(=O)NC2CCCCC2)nc1CC	-38	-4	77*	5	11	-4
COc1ccc(C(=O)/C=C/c2ccccc2)c(OC)c1	-80	-20	68*	-29	15	-121
O=C(COC(=O)Cc1ccc(Cl)cc1)Nc1c(F)cccc1F	12	15	4	10	-7	21
CCn1nnc2cc(C(=O)Nc3cc(Cl)ccc3C)ccc21	88*	8	-9	2	6	-22
O=C1OC(c2ccc(O)cc2)(c2ccc(O)cc2)c2ccccc21	2	-15	20	-3	17	23
COc1cc2c(cc1NC(=O)c1cc(-c3ccncc3)nc3ccccc13)oc1ccccc12	16	-12	25	-8	4	2
CCC(Oc1ccccc1)C(=O)Nc1nnc(C)s1 (stereo not given)	-34	4	12	2	-3	3
CCc1nc2ccc(C(=O)N3CCN(C)CC3)cn2c1N(CCC(C)C)CCN(C)C	5	-6	-6	/	1	7
CCCCCCCC/C=C\CCCCCCCC(=O)NCCc1ccc(O)c(O)c1	91*	6	-13	40	59*	18
Cc1ncc(CO)c(/C=N/NC(=O)c2cc3c(s2)CCCC3)c1O	91*	-5	37	44	17	-2
COc1ccc(CCNC(=O)C(=O)NCC2OCCN2S(=O)(=O)c2cccs2)cc1 (stereo not given)	7	-15	4	-3	2	4
Cc1ccc(S(=O)(=O)N2CCCCC2CCNC(=O)C(=O)NCC2CCCO2)cc1 (stereo not given)	-8	-3	12	-3	-6	19
C=CCOC(=O)C1=C(C)NC(C)=C(C(=O)OCC=C)C1c1cn(-c2ccccc2)nc1-c1ccco1	11	-9	-2	1	-2	8
CC(C)c1onc(C(=O)N2CCN(C(c3ccccc3)c3ccccc3)CC2)c1[N+](=O)[O-]	6	-5	17	0	50*	5
Cc1ccccc1C(=O)N1CCN(c2ccc([N+](=O)[O-])c(NCc3cccnc3)c2)CC1	26	9	46	-3	-18	19
COc1ccc(-c2nc(-c3ccc(NC(=O)c4ccncc4)cc3)no2)cc1OC	90*	6	99*	/	-6	-7
O=c1cc(-c2ccccc2)[nH]n1-c1ccc([N+](=O)[O-])cc1	21	-55*	-72	3	59*	-156
CC1(C)CC(N2CCN(Cc3ccccc3)CC2)=CC(=[N+]2CCCCC2)C1	82	8	12	67*	6	5
CCOc1cc(/C=C2/NC(=O)N(CC(=O)OC)C2=O)ccc1O	38	6	9	6	16	9
CSc1nnc(-c2ccco2)n1-c1ccccc1	89*	-12	14	-4	14	19
O=C1/C(=N\S(=O)(=O)c2cccs2)C([n+]2cccc(Cc3ccccc3)c2)=C([O-])c2ccccc21	/	-3	34	91*	56*	2
O=C(Cn1ncc(N2CCCC2)c(Cl)c1=O)c1ccc(Cl)cc1	-37	9	-236	-24	6	-163
